# In PubChem BioAssay AID1209 (Sanford-Burnham Center for Chemical Genomics, 2008):
# About 810 (0.43%) of roughly 190,000 compounds were called active. The sample as a whole holds a higher share of actives than the screen did. Unmarked numbers belong to inactive results. Cut-off read from the data, not from the text of the source: active = inhibition above about 50%; inactive = the rest.
# Target: Mannose-6-phosphate isomerase (Homo sapiens) (UniProt P34949)
# Assay: MPI enzyme activity inhibition – biochemical, fluorescence intensity, coupled assay, primary screen (AID 1209);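 note: plate controls were DMSO vehicle for no effect and wells lacking substrate for full effect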
# Conditions: purified PMI enzyme, at 20 µM, active compounds read high
# Sequence of Mannose-6-phosphate isomerase (Homo sapiens) (P34949 whole entry, looked up): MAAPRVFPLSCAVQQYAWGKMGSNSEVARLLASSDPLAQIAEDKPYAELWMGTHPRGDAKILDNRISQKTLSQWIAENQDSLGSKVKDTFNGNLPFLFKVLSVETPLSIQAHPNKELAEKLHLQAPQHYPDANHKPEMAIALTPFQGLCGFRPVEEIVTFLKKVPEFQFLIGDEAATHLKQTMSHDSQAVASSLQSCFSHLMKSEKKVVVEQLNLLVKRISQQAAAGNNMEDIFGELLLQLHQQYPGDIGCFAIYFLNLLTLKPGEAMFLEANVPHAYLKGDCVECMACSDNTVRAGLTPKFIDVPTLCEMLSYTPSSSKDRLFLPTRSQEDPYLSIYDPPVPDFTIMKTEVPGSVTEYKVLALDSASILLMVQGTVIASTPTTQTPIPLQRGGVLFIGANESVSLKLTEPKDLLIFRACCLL
row,Structure (SMILES),inhibition
1,O=C(O)C1CCCCC1C(=O)NCc1ccc(F)cc1 (stereo not drawn),13.1%
2,COc1cccc(N2C(=O)/C(=C\c3cccs3)NC2=S)c1,-20.3%
3,C/C(=N/NC(=O)c1cc(O)c(O)c(O)c1)c1ccc([N+](=O)[O-])cc1,64.5% (active)
4,O=C(O)CNC(=O)CC1S/C(=N/N=C/c2ccccc2O)NC1=O (stereo not drawn),-8.1%
5,C=CCn1c(NC(=O)c2ccc(Br)o2)c(C(=O)OCC)sc1=S,50.7% (active)
6,COc1ccc2nc(N=Nc3ccc(N(C)C)cc3)sc2c1,-5.8%
7,CC(C)c1ccc(C2=C(O)c3ccccc3C(=O)C2=O)cc1,-3.9%
8,Cc1ccc(C(=O)CSc2ncn[nH]2)cc1,-6.3%
9,CC[n+]1c(C)sc2cc(C)ccc21,77% (active)
10,O=C(NCc1ccco1)c1cnn2c1NC(c1ccccc1)CC2C(F)(F)F (stereo not drawn),-6.3%
11,O=C(N/C(=C\c1cccnc1)C(=O)N1CCOCC1)c1ccco1,-15.9%
12,CCOCCCNC(=O)C(c1ccc(C)cc1)N(Cc1cccs1)C(=O)c1ccccn1 (stereo not drawn),0.7%
13,Nc1ccc2nn(-c3cccc4ccccc34)nc2c1,42.9%
14,O=C1c2ccccc2C(=O)N1CN(C(=O)c1ccccc1[N+](=O)[O-])c1ccc(F)cc1,13.9%
15,CCCSc1cc(NCCOC(=O)CCC)c([N+](=O)[O-])c2nonc12,41.9%
16,Cc1cc(C)c(NC(=O)COC(=O)c2cccc3c2C(=O)c2ccccc2C3=O)c(C)c1,5.1%
17,CC(=O)N1C(=O)/C(=C2\SC(=S)N(c3c(C)n(C)n(-c4ccccc4)c3=O)C2=O)c2ccccc21,64.9% (active)
18,Cc1ccc(N(C(C)C(=O)Nc2c(C)n(C)n(-c3ccccc3)c2=O)S(C)(=O)=O)cc1C (stereo not drawn),-4.4%
19,O=C(N/N=C/C(c1ccccc1)c1ccccc1)c1ccccc1F,-8.5%
20,COc1ccc(CC(=O)O)cc1O,2.3%
21,C=CCNC(=O)/C(=C/c1ccccc1OCC)NC(=O)c1ccccc1,3.5%
22,CCOC(=O)c1sc(NC(=O)CSc2nc(C)cc(-c3ccccc3)n2)c(C#N)c1C,61.2% (active)
23,CCOC(=O)c1c(C)oc2c1c(C=NCC1CCCO1)c(O)c1ccccc12 (stereo not drawn),63.6% (active)
24,CCCn1nnnc1NC(=O)c1cc(Cl)ccc1Cl,13.1%
25,CC1=CC(=O)c2ccccc2C1=O,-57.7%

row,Structure (SMILES),inhibition
1,CCOC(=O)c1c(-c2ccccc2)cn2ccccc12,53.7% (active)
2,CCCN1CCC(NC(=O)CCc2nnc(Cc3cc(OC)ccc3OC)o2)CC1,7.2%
3,O=C(O)CC(NC(=O)COc1ccc(Cl)cc1Cl)C(=O)O (stereo not drawn),4.9%
4,CN1C(=S)SC(N(O)C(=O)Nc2cccc3ccccc23)C1(C)C (stereo not drawn),37.9%
5,C=CCOc1cccc(CNc2ccc3[nH]c(=O)[nH]c3c2)c1,17.8%
6,O=C(Cn1cc(C(F)(F)F)ccc1=O)N/N=C/c1ccc(F)cc1,-3.8%
7,CCc1ccc(NC(=S)Nc2ccc(S(=O)(=O)Nc3ncccn3)cc2)cc1,-1.7%
8,CC(=O)c1cnn(-c2cc(Oc3cccc(C)c3)ncn2)c1C,16.6%
9,O=C(CC(=O)c1cc(Cl)ccc1O)c1ccccc1,59.9% (active)
10,COc1ccccc1NS(=O)(=O)c1cc(NC(C)=O)ccc1N1CCCCC1,52.7% (active)
11,O=C(COC(=O)c1cccc(Cl)c1)Nc1cc(Cl)ccc1Oc1ccccc1,18.8%
12,CCN(CCn1cccn1)C(=O)c1cc(COc2c(F)cccc2F)on1,5.3%
13,Cc1cc([N+](=O)[O-])cnc1Sc1nccn1C,-29.4%
14,CCOC(=O)C1(C)C=C(Nc2ccc(OCC)cc2)C(=O)N1c1ccccc1 (stereo not drawn),11.1%
15,O=C(CCN1CCN(c2ccccc2)CC1)N/N=C/c1ccc(O)c(O)c1O,57.4% (active)
16,COC(=O)c1ccc(COC(=O)C23CC4CC(CC(O)(C4)C2)C3)o1,1.1%
17,Cc1cc([N+](=O)[O-])nn1CCCC(=O)Nc1sc2c(c1C(N)=O)CCCC2,53% (active)
18,S=C1NC2(CCCC2)Nc2ccccc21,-71.4%
19,COc1ccc(/C=N/N(Cc2ccccc2)c2ccccc2)cc1O,16.7%
20,COCCNC(=O)c1ccc(CN2CCOCC2)cc1,-8.4%
21,COc1ccccc1C(=O)Nc1ccc(N2CCCCC2)cc1,-4.3%
22,COc1ccc(NS(=O)(=O)c2cccc3nonc23)c(OC)c1,-1.3%
23,COc1ccc(C(=O)NC(=S)NCC2CCCO2)cc1 (stereo not drawn),2.8%
24,COc1ccc2[nH]cc(CCn3ccc(=O)c(C)c3C)c2c1,0.3%
25,Nc1cc2nn(-c3ccccc3)nc2cc1Cl,69.4% (active)

row,Structure (SMILES),inhibition
1,COc1ccc2sc(C)[n+](C)c2c1,84.3% (active)
2,Cc1ccc(NC(=O)NC(=O)N(C(C)C)S(C)(=O)=O)nc1,-7.9%
3,C=C(C)CN(CC)c1nc(N)c2c(N)nc3c(c2c1C#N)CC(=O)N3C12CC3CC(CC(C3)C1)C2,2.4%
4,COc1ccc(Cn2c(C(F)(F)F)ccc(C(N)=O)c2=O)cc1,4.9%
5,O=C(Nn1cnc2ccccc2c1=O)c1cccc(Cl)c1,3%
6,Nc1nc(NC(=O)/C=C\C(=O)O)nn1-c1ccccc1,-12.4%
7,COC(=O)Nc1ccc(S(=O)(=O)Nc2cnc3ccccc3n2)cc1,-10.9%
8,COc1ccc(N(C(=O)CCl)C(C(=O)NCCc2ccccc2)c2cccs2)cc1Cl (stereo not drawn),-8.6%
9,COc1cc(OC)cc(C(=O)N[C@H](C(=O)Nc2nnc(C3CC3)s2)C(C)C)c1,11.7%
10,COc1ccc(N=c2sc3ccccc3n2C)cc1,5.6%
11,COc1ccc(Nc2nc(N)nc(CSC(=S)N3CCOCC3)n2)cc1,-8.7%
12,CC(C)C(=O)Nc1cccc(C(=O)N2CCCCC2C)c1 (stereo not drawn),15.5%
13,CC(=O)c1c(C)[nH]c(C(=O)OCC(=O)Nc2cc(Cl)ccc2[N+](=O)[O-])c1C,9.3%
14,O=C(COc1ccccc1)NCC(=O)Nc1ccc(S(=O)(=O)NCc2ccco2)cc1,9.9%
15,COc1ccc(O)c(/C=N/NC(=S)Nc2cccc(S(=O)(=O)N(C)C)c2)c1,-10.9%
16,Cc1nnc(N/N=C\c2ccc(-c3ccccc3[N+](=O)[O-])o2)n1N,57.8% (active)
17,CC(Sc1nnc(COc2ccc([N+](=O)[O-])cc2)n1C)C(=O)O (stereo not drawn),0.2%
18,COc1ccc(C2CC2/C(C)=N/OC(=O)C2CC2)cc1 (stereo not drawn),2.2%
19,COc1cc(/C=C2\SC(=S)NC2=O)ccc1OS(=O)(=O)c1ccccc1,29.8%
20,Cc1cc(C)cc(N2C(=O)c3nccnc3C2=O)c1,1.6%
21,O=C(NNC(=S)Nc1ccc(Cl)cc1)c1cccs1,-1.6%
22,Cn1c(NC(=O)Cc2cccc3ccccc23)cc(=O)n(C)c1=O,7.2%
23,O=C(CN1CCN(Cc2ccccc2)CC1)c1ccccc1,2%
24,O=C(COc1cccnc1[N+](=O)[O-])N1CCN(S(=O)(=O)c2ccccc2)CC1,12.8%
25,COC(=O)c1[nH]c2ccccc2c1NC(=O)CCN1CCN(C2CCCCC2)CC1,3.6%

row,Structure (SMILES),inhibition
1,O=C(Nc1cccc(-c2nnc(-c3ccccc3)o2)c1)c1ccco1,7.4%
2,Cc1ccc(C)c(NC(=O)CSc2nnc(C)c(=O)n2N)c1,-3%
3,CCOc1ccc(-c2noc(CCC(N)=O)n2)cc1OCC,-7.6%
4,COc1ccc2c(=O)c(-c3ccccc3)coc2c1,52.5% (active)
5,CCOC(=O)c1c(C)oc2c1cc(O)c1ccccc12,13.4%
6,CCOC(=O)Cn1nc(C)c([N+](=O)[O-])c1C,-27.5%
7,Cc1sc(NC(=O)Nc2ccccc2)c(C(N)=O)c1C,53.1% (active)
8,CCSc1nnc(NC(=O)CC)s1,0%
9,c1ccc(-c2nnc(CSc3nncs3)o2)cc1,16.2%
10,Cc1ccc(Nc2cc(-n3nc(C)cc3C)ncn2)c(C)c1,-0.1%
11,Cc1ccc(-c2nnn(CC(=O)N(CC(=O)NC3CCCC3)c3ccc(F)c(Cl)c3)n2)o1,-4.8%
12,Oc1ccc(F)c2cccnc12,50.9% (active)
13,CCc1nc(SC)[nH]c(=O)c1C,-10.9%
14,CC(C)(Cc1ccc(O)cc1)NC(=O)CC(=O)N=Nc1c(O)[nH]c2cc(Br)ccc12,51.6% (active)
15,COCc1[nH]nc2c1C(c1ccc(OC)c(OC)c1)C(C#N)=C(N)O2 (stereo not drawn),2%
16,O=C(CN1C(=O)c2ccccc2S1(=O)=O)Nc1ccc(S(=O)(=O)N2CCCCCC2)cc1,18.7%
17,CC1Cc2ccccc2N1C(=O)CSc1nnc(-c2ccc(S(=O)(=O)N3CCCC3)cc2)n1C (stereo not drawn),60.6% (active)
18,Cc1cc(C)c(C#N)c(Cl)n1,21%
19,COc1ccc(OC)c(NC(=O)CN2C(=O)C3(OCCCO3)c3ccccc32)c1,11%
20,O=C(CSc1nnnn1-c1cccc2ccccc12)NC(C(=O)O)(c1ccccc1)c1ccccc1,-9.3%
21,COc1cc2c(C#N)c(N3CCCCC3)nc(N)c2c(N)n1,66.7% (active)
22,COc1ccc(Cc2noc(-c3ccc(OC)c(OC)c3)n2)cc1OC,1.8%
23,O=C(NN=C1CCCC1)c1sc2ccccc2c1Cl,-19.6%
